# Laboratory results: PubChem BioAssay AID1117359 (Southern Research Institute, 2015)
# Screen size: about 1,500 compounds; about 460 (31%) were called active. A selection follows. Potency and affinity values are given separately. Unmarked numbers belong to inactive results.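 The calls were made as follows: active = viability at or below 80% at any tested concentration, marking the compound as toxic; inactive = the rest.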
# Experiment: viability loss in THP-1 monocytes – THP-1 cells, cytotoxicity control for Vif-APOBEC3G degradation inhibitor project, dose response (AID 1117359)
# Conditions: THP-1 viability, CellTiter-Glo luminescence, 72 h; series mostly up to 40 µM; viability: at the top concentration
SMILES,viability,outcome
CSc1ccc(CN(C)CC(=O)NC(=O)NCCC2=CCCCC2)cc1,88.9%,–
CC1(OC(=O)C2CCCC2)C(=O)C=C2C=C(c3ccsc3)OC=C2C1=O (stereo not drawn),107%,–
CC1(CCl)N([O-])C2=C(CCCC2)[N+]1=O (stereo not drawn),99.6%,–
O=C(NN=C1CCCCCC1)c1cccnc1,82.5%,–
O=C(N/N=C/c1cccnc1)c1cc(O)c(O)c(O)c1,98.4%,–
Cc1cc(C)n(CC(=O)NNC(=O)c2ccc(NC(=O)CC#N)cc2)n1,111%,–
CN(C)c1ccc(N/C=C/C(=O)c2ccco2)cc1,82.4%,–
Nc1cc(N)nc(SCc2cc([N+](=O)[O-])cc3c2OCOC3)n1,102%,–
Cc1ccc(N/N=C/c2c(C)c(C#N)c(=O)n(C)c2O)cc1C,109%,–
O=S(=O)(c1ccc(NC(=S)N/N=C/c2ccc(O)c(O)c2)cc1)N1CCOCC1,87.7%,–
Cn1ccnc1Sc1ccc(/C=N/NC(=O)c2ccccc2O)cc1[N+](=O)[O-],109%,–
O=C1C(=Cc2ccco2)CCCC1=Cc1ccco1,82.8%,–
O=C(COC(=O)COc1ccc(Cl)cc1Cl)NC1CCCCCC1,98.7%,–
CN1CCN(C(=O)/C(=C/c2ccc(F)cc2)NC(=O)c2ccccc2)CC1,91.1%,–
O=C(Cc1c(F)cccc1Cl)NNC(=O)c1ccccc1Cl,95.7%,–
COc1ccc2nc(-c3ccccc3)cc(C(=O)OCC(=O)N3CC(C)OC(C)C3)c2c1 (stereo not drawn),86.4%,–
O=C(c1coc(=O)c(Br)c1)N1CCCc2ccccc21,91.1%,–
CCCCN(C(=O)c1ccccc1OCc1ccc(F)cc1)c1c(N)n(CC(C)C)c(=O)[nH]c1=O,84.6%,–
COc1ccc(S(N)(=O)=O)cc1C(=O)OCC(=O)NC(C)(C#N)C1CC1 (stereo not drawn),106%,–
CCc1ccc(N2C(=O)Cc3c2nc(N)c(C#N)c3N)cc1,89.4%,–
COC(=O)c1ccccc1NC(=O)c1noc2c1CCC2,92.8%,–
O=C(CN1CCN(S(=O)(=O)c2ccc(F)cc2)CC1)c1ccc(O)c(O)c1,111%,–
CC(C)(C)c1ccc(S(=O)(=O)N2CCCCC2)cc1,82.3%,–
O=C(CCS(=O)(=O)c1ccc(Br)cc1)N1CCN(c2ccc(F)cc2)CC1,90.7%,–
CC(=O)Nc1ccc(NC(=O)C(C)OC(=O)CC23CC4CC(CC(Br)(C4)C2)C3)cc1 (stereo not drawn),94.2%,–

SMILES,viability,outcome
CC(=O)OC1OCCOC1NC(=S)Nc1ccc(C)cc1 (stereo not drawn),85.9%,–
CC(C)(C)NCCCCOc1ccc(F)cc1,103%,–
COC/C=C/C1=CC2=CC(=O)C(C)(OC(=O)c3ccco3)C(=O)C2=CO1 (stereo not drawn),83.5%,–
O=C(c1cc2ccccc2o1)N1CC=C(c2ccccc2)CC1,81.2%,–
O=c1c(N=Nc2ccc(O)cc2)c(-c2ccccc2)[nH]n1-c1ccc([N+](=O)[O-])cc1,86%,–
COc1ccc2nc(NNC(=O)c3cc(=O)c4ccccc4o3)sc2c1,87%,–
CC1(OC(=O)CCc2ccccc2)C(=O)C=C2C=C(c3ccsc3)OC=C2C1=O (stereo not drawn),102%,–
CCOC(=O)C1(Cc2ccc(OC)cc2)CCN(C(=O)Cc2cccnc2)CC1,97.1%,–
CCOc1ccc(-n2c(SCC(=O)Nc3cc(C)on3)nnc2-c2c[nH]c3ccccc23)cc1,88.8%,–
O=C(CC(=O)NN=Cc1ccc2c(c1)CCC2)NN=Cc1ccc2c(c1)CCC2,87.9%,–
COc1cc2ccccc2nn1,95.7%,–
C/C(=N\NC(=O)c1ccc(NS(=O)(=O)c2cccs2)cc1)c1ccccc1,88.2%,–
CCN1CCN(C(=O)C2COc3ccccc3O2)CC1 (stereo not drawn),99.7%,–
O=C(COC(=O)c1ccc(NS(=O)(=O)c2cccs2)cc1)NCc1ccco1,87.8%,–
O=C(O)CCc1ccc(-c2cccs2)n1-c1ccc(C(=O)O)cc1,110%,–
O=C(c1ccc(=O)oc1)N1CCCc2ccccc21,84.4%,–
O=C(Cc1ccccn1)c1ccncc1,99.1%,–
Cc1cc(O)ccc1-c1cnc2ccccc2n1,81.7%,–
Cc1cc(/C=C2\SC(=S)NC2=O)c(C)n1-c1ccc(O)cc1,108%,–
O=C(NCC1CCCO1)c1cc2ccccc2oc1=O (stereo not drawn),102%,–
NS(=O)(=O)c1ccc(CCNC(=O)CCS(=O)(=O)c2ccc(Br)cc2)cc1,89.9%,–
CC(OC(=O)/C=C/c1ccco1)C(=O)NC1CCCCC1 (stereo not drawn),95.2%,–
CC(=O)Nc1ccc(NC(=O)C(C)OC(=O)CCc2c[nH]c3ccccc23)cc1 (stereo not drawn),81.5%,–
O=c1ccc2c(-c3ccccc3S(=O)(=O)O)c3ccc(O)c(O)c3oc-2c1O,88.9%,–
CCOc1ccccc1C(O)C1=CC(=O)c2ccccc2C1=O (stereo not drawn),83.9%,–

SMILES,viability,outcome
CCOc1cccc(C(=O)Nc2ccccc2OC(F)F)c1,99.6%,–
CC(=O)Nc1nnc(SCC(=O)N2CCCc3ccccc32)s1,106%,–
O=C(Nc1ccc(F)c(Cl)c1)c1cccnc1,80%,–
Clc1ccc2c(c1)nc1n2CCCC1,106%,–
FC(F)Oc1ccccc1NC(=S)Nc1cccnc1,80.5%,–
CN(C)c1nc(N)nc(CSc2nc3c(c(=O)n(C)c(=O)n3C)n2Cc2ccccc2F)n1,98.6%,–
CCS(=O)(=O)c1ccc2oc(Nc3cccc(OC)c3)nc2c1,80.4%,–
CC(C)(C)c1nnc(NC(=O)c2ccc(Cl)nc2)s1,101%,–
CC1CCN(S(=O)(=O)c2ccc(C(=O)NCc3ccc4c(c3)OCO4)cc2)CC1,89.1%,–
Cc1cccc(N/N=C/c2ccc(O)c(O)c2O)c1,97.8%,–
CCn1c(C)nc2cc(C(=O)N/N=C/c3ccc(O)c(O)c3O)ccc21,89.4%,–
Cc1cc(C)c2c(c1)[C@@H]1C=CC[C@@H]1[C@H](c1ccc(S(=O)(=O)N3CCOCC3)cc1)N2,95.3%,–
Cc1oc(-c2ccccc2)nc1C(=O)OCC(=O)NCc1ccc(F)cc1,92.5%,–
CCC1(C(N)=O)CC2C=CC1C2 (stereo not drawn),95.8%,–
Cc1ccc(NC(=O)CCCCCC2NC(=O)NC2C)cc1 (stereo not drawn),–,inactive
O=C(CN1C(=O)c2ccccc2C1=O)NCC(=O)OCC(=O)c1cccc([N+](=O)[O-])c1,91.2%,–
C=C(C)C(=O)Nc1ccc2c(c1)OCCOCCOCCO2,102%,–
CCCCNC(=O)CN1C(=O)CSc2ccc(S(=O)(=O)N3CCOCC3)cc21,95.1%,–
O=C(O)CCc1ccc(S(=O)(=O)Nc2cc(C(F)(F)F)ccc2N2CCCC2)cc1,87.6%,–
CCN(CC)c1ccc(NC(=O)c2c(C)noc2C)cc1,87.7%,–
CCCC(=O)NNC(=O)Nc1ccccc1,98.9%,–
Cc1c(Cl)cccc1NC(=O)CC(Cc1ccccc1)C(=O)O (stereo not drawn),111%,–
CCNC(=S)Nc1ccc(N(c2ccccc2)C(C)C)cc1,92.8%,–
